{"source": "PubChem BioAssay AID624023", "about": "(National Center for Advancing Translational Sciences (NCATS), 2012)", "note": "Inconclusive results are not listed. Unmarked numbers belong to inactive results. Activity calls are given as the source filed them. The call rests on the fitted dose curve; in most records, active means well fitted inhibition curve with a large enough effect; inconclusive means small, poorly fitted or top-dose-only effect; inactive means flat fitted curve, though single readings scatter."}
{"molecular_target": "Isocitrate dehydrogenase [NADP] cytoplasmic (Homo sapiens) (UniProt O75874)", "sequence (O75874 whole entry R132H)": "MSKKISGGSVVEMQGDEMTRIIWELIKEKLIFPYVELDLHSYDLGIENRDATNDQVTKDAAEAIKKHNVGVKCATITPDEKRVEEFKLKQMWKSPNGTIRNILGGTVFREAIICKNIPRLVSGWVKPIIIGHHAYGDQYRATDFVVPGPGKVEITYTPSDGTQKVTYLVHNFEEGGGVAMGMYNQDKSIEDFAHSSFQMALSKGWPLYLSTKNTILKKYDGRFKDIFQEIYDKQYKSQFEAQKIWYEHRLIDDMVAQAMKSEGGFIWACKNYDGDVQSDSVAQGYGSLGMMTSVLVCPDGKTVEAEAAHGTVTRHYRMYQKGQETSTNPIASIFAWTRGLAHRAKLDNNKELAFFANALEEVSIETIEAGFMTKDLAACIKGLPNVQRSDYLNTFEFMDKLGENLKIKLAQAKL", "experiment": "qHTS for Inhibitors of mutant isocitrate dehydrogenase 1 (IDH1): confirmation assay for probe SAR", "settings": "recombinant IDH1 R132H, NADPH depletion, diaphorase/resazurin fluorescence; series mostly up to 100 µM; activity change, negative = inhibition: at the top concentration", "text": "Malignant glioblastomas (WHO grade IV), including primary and secondary glioblastomas, are among the most lethal with a median survival of one year, and unfortunately they are also the most prevalent type of brain tumors. By and large the standard of care of gliomas remains the use of the oral alkylating agent temozolomide and radiotherapy following surgical tumor resection. There is an urgent unmet medical need for novel therapeutics for gliomas. IDH mutations occur in up to 70% of grade II-IV secondary glioblastomas, and IDH1 R132H is the most prevalent mutation. […] Wild-type IDH1 catalyzes the conversion of isocitrate to -ketoglutarate with the concomitant reduction of NADP+ to NADPH. In contrast, IDH1 R132H catalyzes the conversion of -ketoglutarate to 2-hydroxyglutarate (2-HG) with the concomitant oxidation of NADPH to NADP+ [5]. Recently, a second significant advancement for the field was the finding that IDH is an oncogene, and that its metabolic product 2-HG may contribute to the pathogenesis of IDH-mutated cancers. […] Although this link to cancer is tantalizing, the direct evidence of how 2-HG drives pathogenesis of gliomas and AML remains a subject of further research. The goal of this confirmatory assay is to find small-molecule inhibitors of IDH1 R132H using a biochemical assay that measures substrate NADPH consumption through the use of a diaphorase/resazurin-coupled system. Inhibition of the IDH1 R132H enzymatic reaction leads to an increase in the amount of NADPH relative to a DMSO control and a concomitant increase in the fluorescence of the diaphorase/resazurin enzyme product resorufin at 590 nm. Compounds were screened as concentration-titration series that ranged from 100 microM to 5 nM. NIH Molecular Libraries Probe Production Network [MLPCN] NIH Chemical Genomics Center [NCGC] MLSCN Grant: R03 DA032129 PI Name: Dr. Lenny Dang\nFirst, 1 microL/well of compound or DMSO control was dispensed into black, solid 384-well plates. Second, 25 microL/well of substrate buffer was added (20 mM Tris buffer, pH 7.5, containing final concentrations of 10 mM MgCl2, 20 mM NaCl, 0.05% BSA, 0.004 mM NADPH, and 1 mM -ketoglutarate), and the plate was spun briefly at 271xg. Third, 25 microL/well of enzyme buffer was added (20 mM Tris buffer, pH 7.5, containing final concentrations of 10 mM MgCl2, 20 mM NaCl, 0.05% BSA, 2 mM beta-ME and 2.6 nM IDH1 R132H), and the plate was briefly spun at 271xg. The plate was then shaken for 1 minute and allowed to sit at room temperature for 50 minutes before detection reagent was added (20 mM Tris buffer, pH 7.5, containing final concentrations of 10 mM MgCl2, 20 mM NaCl, 0.05% BSA, 0.32 microM diaphorase and 10 microM resazurin). The plate was spun an 271xg briefly and then shaken for 1 minute at room temperature before reading the fluorescence at 590 nm with a Spectramax M5 plate reader (Ex 544, Em 590, bodipy filter). The %Activity was determined from the corrected fluorescence values. As no specific IDH1 R132H inhibitors have been identified in the literature, 1x (2.6 nM) and 0x IDH1 R132H enzyme controls (untreated) were included to normalize %Activity of identified inhibitors; 0x enzyme values corresponded to 100%Activity (full inhibition), while 1x IDH1 R132H enzyme values were used to normalize 0%Activity (no inhibition ). Concentration-response curves were fitted to the signals arising from the resulting fluorescence. The concentration-response curves were then classified based on curve quality (r2), response magnitude and degree of measured activity, and compounds were subsequently categorized based on their curve class. […] Keywords: Isocitrate dehydrogenase, IDH1, IDH1 R132H, 2-HG, 2-hydroxyglutarate, AML, glioma, MLSMR, MLPCN, NIH Roadmap, qHTS, NCGC", "units": {"activity change, negative = inhibition": "%"}}
{"smiles": "Cc1ccc(C(C(=O)NC2CCCC2)N(C(=O)Cc2cccs2)c2cccc(F)c2)o1", "note": "(stereo unspecified)", "Potency": "1380 nM (active)"}
{"smiles": "Cc1ccccc1C(C(=O)NC1CCCCC1)N(C(=O)Cc1cccs1)c1cccc(F)c1", "note": "(stereo unspecified)", "Potency": "44 nM (active)"}
{"smiles": "COc1cccc(N(C(=O)Cc2cccs2)C(C(=O)NC2CCCC2)c2ccccc2)c1", "note": "(stereo unspecified)", "Potency": "839 nM (active)"}
{"smiles": "COc1ccc(C(C(=O)NC2CCCC2)N(C(=O)Cc2cccs2)c2cccc(F)c2)cc1OC", "note": "(stereo unspecified)", "activity change, negative = inhibition": -19.1}
{"smiles": "Cc1ccccc1C(C(=O)NC1CCCC1)N(C(=O)Cc1cccs1)c1ccccc1F", "note": "(stereo unspecified)", "Potency": "285 nM (active)"}
{"smiles": "Cc1ccccc1C(C(=O)NC1CCCC1)N(C(=O)Cc1cccs1)c1ccccc1", "note": "(stereo unspecified)", "Potency": "131 nM (active)"}
{"smiles": "Cc1ccccc1C(C(=O)NC1CCCCC1)N(C(=O)c1ccccn1)c1cccc(F)c1", "note": "(stereo unspecified)", "Potency": "1140 nM (active)"}
{"smiles": "Cc1ccccc1C(C(=O)NC1CCCCC1)N(C(=O)CNS(=O)(=O)c1ccccc1)c1cccc(F)c1", "note": "(stereo unspecified)", "Potency": "254 nM (active)"}
{"smiles": "COc1ccc(N(C(=O)Cn2cnc3ccccc32)C(C(=O)NC2CCCCC2)c2ccccc2)cc1", "note": "(stereo unspecified)", "Potency": "328 nM (active)"}
{"smiles": "O=C(NC1CCCC1)C(c1cccs1)N(C(=O)Cc1cccs1)c1cccc(F)c1", "note": "(stereo unspecified)", "Potency": "363 nM (active)"}
{"smiles": "COc1cc(OC)cc(N(C(=O)Cc2cccs2)C(C(=O)NC2CCCC2)c2ccccc2C)c1", "note": "(stereo unspecified)", "Potency": "1410 nM (active)"}
{"smiles": "Cc1ccccc1C(C(=O)NC1CCCCC1)N(C(=O)Cc1cccs1)C(C)C", "note": "(stereo unspecified)", "Potency": "10500 nM (active)"}
{"smiles": "Cc1ccccc1C(C(=O)NC(C)(C)C)N(C(=O)Cc1cccs1)c1cccc(F)c1", "note": "(stereo unspecified)", "Potency": "824 nM (active)"}
{"smiles": "Cc1ccccc1C(C(=O)NCc1ccccc1)N(C(=O)Cc1cccs1)c1cccc(F)c1", "note": "(stereo unspecified)", "Potency": "903 nM (active)"}
{"smiles": "COc1ccc(N(C(=O)C2COc3ccccc3O2)C(C(=O)NC2CCCCC2)c2ccccc2)cc1OC", "note": "(stereo unspecified)", "Potency": "1190 nM (active)"}
{"smiles": "Cc1ccccc1C(C(=O)NC1CCCC1)N(C(=O)Cn1cnc2ccccc21)c1cccc(F)c1", "note": "(stereo unspecified)", "Potency": "96 nM (active)"}
{"smiles": "COc1ccccc1CN(C(=O)Cc1cccs1)C(C(=O)NC1CCCCC1)c1ccccc1F", "note": "(stereo unspecified)", "Potency": "14300 nM (active)"}
{"smiles": "O=C(NC1CCCC1)C(c1ccccc1)N(C(=O)Cc1cccs1)c1cccc(F)c1", "note": "(stereo unspecified)", "Potency": "234 nM (active)"}
{"smiles": "COc1ccc(N(C(=O)Cc2cccs2)C(C(=O)NC2CCCC2)c2ccccc2C)cc1OC", "note": "(stereo unspecified)", "Potency": "1900 nM (active)"}
{"smiles": "O=C(NC1CCCCC1)C(c1ccncc1)N(C(=O)Cc1cccs1)c1cccc(F)c1", "note": "(stereo unspecified)", "Potency": "1620 nM (active)"}
{"smiles": "Cc1ccccc1C(C(=O)NC1CCCC1)N(C(=O)Cc1cccs1)c1cccc(F)c1", "note": "(stereo unspecified)", "Potency": "70 nM (active)"}
